Assay outcomes as filed in PubChem BioAssay.
This is a sample that favours compounds with a hit; in the whole collection about 6% have one here.
DRD3 antagonist – qHTS of D3 Dopamine Receptor Antagonist: qHTS | D(3) dopamine receptor (Homo sapiens), P35462 | 2.5% of 360,000 active | D3R cells, DiscoveRx beta-arrestin luminescence, antagonist mode; stronger effect = lower value | max response, negative = inhibition, % | AID 652054, 2013; in the data active = max response below about -50%; inconclusive = no clear call, values can overlap the other calls
Target sequence (P35462 whole entry, looked up): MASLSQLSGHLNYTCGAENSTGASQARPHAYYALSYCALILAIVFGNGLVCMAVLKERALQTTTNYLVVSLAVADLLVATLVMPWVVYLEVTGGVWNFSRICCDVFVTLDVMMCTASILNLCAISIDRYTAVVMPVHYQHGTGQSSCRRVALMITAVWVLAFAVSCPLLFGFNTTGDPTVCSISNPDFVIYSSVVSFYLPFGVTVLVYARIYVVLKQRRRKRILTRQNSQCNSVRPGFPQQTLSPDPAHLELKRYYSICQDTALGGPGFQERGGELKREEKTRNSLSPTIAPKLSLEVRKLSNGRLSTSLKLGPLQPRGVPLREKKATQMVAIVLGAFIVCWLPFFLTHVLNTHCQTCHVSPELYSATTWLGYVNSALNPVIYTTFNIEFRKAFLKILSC
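Cells plated overnight at 1500 cells/well, then exposed to library compounds with dopamine controls for 90 minutes at 37 degrees C. DiscoveRx reagent added for 30–60 minutes at room temperature; luminescence read, quantitative HTS format.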
D1 antagonist – Antagonist of Human D 1 Dopamine Receptor: qHTS | activity change, negative = inhibition, % at 10 µM | 3.2% of 360,000 active | HEK293 TREx D1 cells, calcium flux, dopamine EC80; stronger effect = lower value | D(1A) dopamine receptor (Homo sapiens), P21728; in the data active = activity change below about -30%
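Kinetic fluorescence of a calcium dye serves as the read-out. D1-expressing Hek293 Trex cells, induced overnight at 30 C, are exposed to compound for 180 s before an EC80 dopamine addition, then read 180 s further.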
DRD3 agonist – qHTS of D3 Dopamine Receptor Agonist: qHTS; D3R DiscoveRx beta-arrestin cells, luminescence, 90 min; max activation, %; 0.58% of 410,000 active; in the data active = max activation above about 30%
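Agonist mode: compounds and dopamine controls were applied to plated cells for 90 min at 37 degrees C after an overnight attachment at 1500 cells/well. Luminescent read-out followed 30 - 60 minutes at room temperature with DiscoveRx detection reagent.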
D1 potentiator – Potentiators of Human D1 Dopamine Receptor: qHTS. 0.036% of 360,000 active. HEK293 TREx D1 cells, calcium flux, dopamine EC20 potentiation. D(1A) dopamine receptor (Homo sapiens), P21728. potentiation, % at 10 µM; in the data active = potentiation above about 30%
D1 ag – Allosteric Agonists of the Human D1 Dopamine Receptor: qHTS; D(1A) dopamine receptor (Homo sapiens), P21728; HEK293 T-REx D1 cells, calcium flux, agonist mode; activation, % at 2 µM; 1% of 360,000 active; in the data active = activation above about 30%
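Agonism was scored from calcium flux recorded over 180 s (1 read/s) after pintool compound addition, following a 10-cycle baseline. Cells were inducible force-coupled HEK293 TREx D1, plated overnight at 30 C and loaded with no-wash calcium dye.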
Chronic BCR inh – qHTS Assay to Find Inhibitors of Chronic Active B-Cell Receptor Signaling | 0.05% of 340,000 active | ABC-DLBCL IkBa-CBG/CBR reporter, luminescence ratio, 4 h | Potency, µM (titrated, usually from 46.1 µM), hits mostly inhibitors | AID 493014, 2011; active = well fitted inhibition curve with a large enough effect in the signal ratio, with a control signal flat, not every such curve was filed as active; inconclusive = small, poorly fitted or top-dose-only effect, or effect the other way, or a change in a side signal; the % refers to the signal ratio
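Compounds up to 46 uM were incubated four hours with TMD8 cells whose green CBG68 luciferase is fused to IkappaBalpha; red CBR luminescence normalised the signal, and concentration-effect curves were fitted to fusion, red and ratio data.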
Each line names hits and unclear results; the compound was inactive in the other large screens.

COc1cccc2sc(N(CCCN(C)C)C(=O)c3sc4ccccc4c3Cl)nc12	D1 antagonist -73, Chronic BCR inh inconclusive
O=C(NC1CCN(Cc2ccc(Cl)c(Cl)c2)CC1)c1ccccc1	DRD3 antagonist -99, D1 antagonist -33
CC(=O)NC12CC3CC(C1)CC(C(=O)Nc1c(C)n(C)n(-c4ccccc4)c1=O)(C3)C2	D1 antagonist -41, Chronic BCR inh inconclusive
Cc1cc2c(Nc3ccccc3)ncnc2s1	DRD3 antagonist -61.2
Cc1ccc2c(=O)cc(C(=O)Nc3ccc(S(=O)(=O)N4CCC(C)CC4)cc3)oc2c1C	none (no result: DRD3 antagonist, Chronic BCR inh)
CO/N=C(/c1nonc1N)N1CCN(c2ccc([N+](=O)[O-])cc2)CC1	none
COc1ccccc1C(=O)N1CCC(C(=O)c2ccc(F)cc2)CC1	DRD3 antagonist -70.2, D1 antagonist -31.9
CNCc1ccccc1OCC(=O)Nc1ccccc1	DRD3 antagonist -52, Chronic BCR inh inconclusive
O=C(CCc1c[nH]c2ccccc12)NCCc1ccccc1	Chronic BCR inh inconclusive (no result: D1 potentiator)
O=C(CSc1cn(CC(=O)N2CCCCC2)c2ccccc12)Nc1ccccc1F	none (no result: DRD3 antagonist, Chronic BCR inh)
C=C1CC(COc2cc(=O)oc3ccccc23)(c2ccccc2)OC1=O (centres undefined)	DRD3 antagonist -114 (no result: D1 antagonist, D1 potentiator, D1 ag, Chronic BCR inh)
COc1ccc(Cl)cc1NC(=O)c1c(NCc2cccs2)sc2c1CCC(C)C2 (centres undefined)	none (no result: DRD3 antagonist)
O=C(COC(=O)c1nc(Cl)ccc1Cl)NC1CCCCCC1	D1 antagonist -30.7
O=S(=O)(NCCCN1CCN(c2ccccc2F)CC1)c1cccc2cccnc12	DRD3 antagonist -96, D1 antagonist -73
CC(Oc1ccc(Cl)cc1)C(=O)NCCCn1ccnc1 (centres undefined)	none
Cc1cc2oc(C(=O)NCc3ccncc3)c(C)c2cc1C	D1 antagonist -36, Chronic BCR inh inconclusive
CC(C)N1CCC(C)(C(=O)Nc2cccc(Oc3ccccc3)c2)C1 (centres undefined)	none (no result: D1 antagonist, D1 potentiator, D1 ag, Chronic BCR inh)
CC(=O)c1ccc(NS(=O)(=O)c2ccc(CC(C)C)cc2)cc1	DRD3 antagonist inconclusive, D1 ag 40.4
Cc1ccc2oc(=O)c3cc(C(=O)N(Cc4ccccc4)C(C)C)sc3c2c1	none (no result: DRD3 antagonist, Chronic BCR inh)
C/C(=N\NC(=O)c1cccc(S(=O)(=O)Nc2ccccc2Cl)c1)c1ccc(-n2ccnc2)cc1	DRD3 antagonist -52
CCN(CC)Cc1csc(C(N)=O)c1	DRD3 antagonist -53
CN(C)c1ccc(/C=C2/SC(=O)N(CCN=C3NS(=O)(=O)c4ccccc43)C2=O)cc1	D1 ag 40
CN1C(=O)[C@H]2[C@@H](c3ccc(C(F)(F)F)cc3)N[C@]3(CCCN(Cc4ccco4)C3=O)[C@H]2C1=O	none (no result: D1 antagonist, D1 potentiator, D1 ag, Chronic BCR inh)
OCCN1CCN(CCCN2c3ccccc3CCc3ccccc32)CC1	DRD3 antagonist -125 (no result: D1 antagonist, D1 potentiator, D1 ag, Chronic BCR inh)
CCOc1ccc2[nH]c(C)c(CN3CCOCC3)c(=O)c2c1	none
O=C(CCCN1CCN(c2ccccn2)CC1)c1ccc(F)cc1	D1 antagonist -74
N#Cc1c(NC(=O)c2ccccc2)sc2c1CCCCC2	Chronic BCR inh inconclusive
COc1ccc(NC(=O)Cn2c(NCC(C)O)nc3ccccc32)cc1Cl (centres undefined)	D1 antagonist -70
COc1ccc(CN2C(=O)C(C)Nc3ncnc(N4CCN(c5ccccn5)CC4)c32)cc1 (centres undefined)	DRD3 antagonist -149 (no result: D1 antagonist, D1 potentiator, D1 ag)
CCNC(=S)Nc1cccc(NC(=O)c2ccccc2O)c1	D1 antagonist -36, Chronic BCR inh inconclusive
Cc1c(NC(=O)COC(=O)c2ccccc2Cl)c(=O)n(-c2ccccc2)n1C	none
Clc1ncc(CN2CCN(c3ccccc3)CC2)s1	DRD3 agonist 39 (no result: D1 antagonist)
O=C(CCC(=O)OCC(F)(F)C(F)F)Nc1ccc(F)cc1F	D1 antagonist -60
COc1ccc(-n2nnnc2C(c2ccccc2OC(F)(F)F)N2CCN(C/C=C/c3ccccc3)CC2)cc1 (centres undefined)	DRD3 antagonist -96 (no result: D1 antagonist, D1 potentiator, D1 ag, Chronic BCR inh)
CCCc1nn2c(=O)cc(COC(=O)c3ccccc3NC(=O)c3cccs3)nc2s1	none (no result: DRD3 antagonist, Chronic BCR inh)
Nc1nc(Nc2cccc(Cl)c2)sc1C(=O)c1ccc(F)cc1	D1 antagonist -36.9, Chronic BCR inh inconclusive (no result: DRD3 antagonist)
CC(=O)NC/C(C)=N\Nc1ccc([N+](=O)[O-])cc1	D1 ag 35, Chronic BCR inh inconclusive
Cc1ccccc1NC(=O)Cc1nc(COC(=O)c2ccc(NC(N)=O)cc2)cs1	none (no result: D1 antagonist, D1 potentiator, D1 ag)
Cc1cc(C)n(-c2nc(NC(C)C)nc(NC(C)C)n2)n1	DRD3 antagonist -50.5, Chronic BCR inh inconclusive
CCc1ccc([C@@H]2CC=C(C(=O)O)[C@H](c3ccc(F)cc3)N2S(=O)(=O)c2ccc(C)cc2)cc1	DRD3 antagonist -52
O=C1CC(C(F)(F)F)=NN1	DRD3 agonist 32.9, Chronic BCR inh inconclusive
CCN(CC)C(=O)c1ccc(-c2nnc(Nc3ccc(O)cc3)c3ccccc23)cc1	D1 potentiator 43
CC(=NNC(=S)Nc1ccccc1)c1ccccn1	none (no result: D1 antagonist, D1 potentiator, D1 ag, Chronic BCR inh)
COc1ccc(-c2oc3c(c2-c2cnc(OC)nc2)C(O)CC3)cc1 (centres undefined)	DRD3 antagonist inconclusive (no result: D1 antagonist, D1 potentiator, D1 ag, Chronic BCR inh)
O=C(COC(=O)c1ncc(Cl)c(Cl)c1Cl)NC1CCCCCC1	D1 antagonist -44.2
CN1CCN(CC(O)COC(c2ccc(Cl)cc2)c2ccc(Cl)cc2)CC1 (centres undefined)	Chronic BCR inh inconclusive
O=C(NCCCc1ccccc1)c1ccncc1	none
COC(=O)c1ccc(NC(=S)NCCc2cccc(C)c2)cc1	Chronic BCR inh inconclusive
Cc1ccccc1NC(=O)Nc1cccs1	D1 antagonist -36, Chronic BCR inh inconclusive
Clc1cccc(OCCCN2CCCC2)c1Cl	DRD3 antagonist -98.8
CN(C)CCCNC(=O)C(=O)Nc1ccc2c(c1)N(S(=O)(=O)c1cccs1)CCC2	none
